KB-V1 MDR tox = qHTS assay for MDR1-selective chemotherapeutics: Primary screen using the drug-selected MDR subline cells KB-V1. Potency, µM (highest dose often 46.1 µM), usual class: cytotoxic. KB-V1 MDR cells viability, CellTiter-Glo, 72 h. 400,000 compounds, 3.4% hits; further: nearly all actives have a fitted effect of over 60% in size
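Potencies derive from concentration-effect curves fitted to normalized luminescence (CellTiter-Glo) of KB-V1 cells treated for 72 h at 37 degrees C in phenol-red-free DMEM containing 10% FBS.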
ELG1 DNA repair = qHTS screen for small molecules that inhibit ELG1-dependent DNA repair in human embryonic kidney (HEK293T) cells expressing luciferase-tagged ELG1; HEK293T ELG1-luciferase reporter, luminescence, 16 h; DNA damage induced by 5-fluorouridine; Potency, µM (highest dose often 46.1 µM), actives largely listed as inhibitors; 330,000 compounds, 2.3% hits; AID 504467, 2011; further: nearly all actives have a fitted effect of over 55% in size
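Overnight (16 hr) co-exposure of 2,000 cells/well to 5-fluorouridine and compound at 37 °C preceded detection. Luciferase was quantified via ONE-Glo luminescence; loss of signal denotes inhibition.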
SW480 rereplic = A quantitative high throughput screen for small molecules that induce DNA re-replication in SW480 colon adenocarcinoma cells | SW480 DNA re-replication, Hoechst DNA content imaging, 48 h | Potency, µM (series often up to 46.1 µM), hits mostly activators | 340,000 compounds, 1.8% hits; further: nearly all actives have a fitted effect of over 55% in size
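Image-based read-out: total Hoechst fluorescence of nuclei (405 nm excitation, 500-530 nm emission), with hits raising the fraction of high-intensity nuclei. SW480 colon cells incubated 48 hr with compounds at 37 C.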
KB-3-1 tox = qHTS assay for MDR1-selective chemotherapeutics: Primary screen using the parental adenocarcinoma cell KB-3-1; AID 1347075, 2019; KB-3-1 viability, CellTiter-Glo ATP luminescence, 72 h; Potency, µM (series often up to 46.1 µM), actives largely listed as cytotoxic; 400,000 compounds, 1.4% hits; further: nearly all actives have a fitted effect of over 60% in size
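Parental KB-3-1 viability, qHTS format: 72 h compound exposure, 37 °C; CellTiter-Glo; media-only wells and DMSO plates as controls; concentration-effect fits on corrected data.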
MCF10A rereplic = A quantitative high throughput screen for small molecules that induce DNA re-replication in MCF 10a normal breast cells; MCF 10A DNA re-replication, Hoechst nuclear intensity, 48 h; Potency, µM (top dose mostly 46.1 µM), hits mostly activators; 350,000 compounds, 2.9% hits; AID 624296, 2012; further: nearly all actives have a fitted effect of over 50% in size
Numbers stand for hits; – = inactive; ? = inconclusive; · = no result given; ! = a repeat was not active. Compounds with a hit are over-represented: about 8.2% of the library has one in this group of screens. The call rests on the fitted dose curve; in most records, active means well fitted curve in the direction sought with a large enough effect; inconclusive means small, poorly fitted or top-dose-only effect, or another doubt; inactive means no such curve, though single readings can be large; an effect the other way counts as inactive or inconclusive.

SMILES	KB-V1 MDR tox	ELG1 DNA repair	SW480 rereplic	KB-3-1 tox	MCF10A rereplic
CCOC(=O)c1c(C)n(Cc2ccc(F)cc2)c2ccc(O)cc12	16µM	–	?	?	–
COc1ccc(NC(=O)c2cccn(Cc3ccc(Cl)cc3)c2=O)c(OC)c1	?	·	·	–	·
Fc1ccc(C(OCCN2CCN(CCCc3ccccc3)CC2)c2ccc(F)cc2)cc1	16µM	·	?	?	21µM
CCOC(=O)C1(CCOc2ccccc2)CCN(C(C)CSC)CC1 (centres undefined)	–	–	–	–	–
C[C@]12CC[C@H]3[C@@H](CCC4=CC(=O)CC[C@@]43C)[C@@H]1CC[C@@H]2C(=O)CO	8.2µM	–	?	?	?
CCC12CN3CC(CC)(CN(C1)C3c1c(C)[nH]c(=O)[nH]c1=O)C2=O (centres undefined)	?	·	·	–	·
CCS(=O)(=O)C(C)(C)S(=O)(=O)CC	·	·	–	·	–
CCCCCC(=O)N[C@@H](c1ccccc1)[C@@H](O)C(=O)O[C@H]1C[C@@]2(O)[C@@H](OC(=O)c3ccccc3)C3[C@](C)(C(=O)[C@H](O)C(=C1C)C2(C)C)[C@@H](OC1OCC(O)C(O)C1O)C[C@H]1OC[C@@]31OC(C)=O (some centres undefined)	–	–	3.7µM	0.21µM	?
C[C@]12CC[C@H]3[C@@H](CCC4=CC(=O)CC[C@@H]43)[C@@H]1CC[C@@H]2O	2.3µM	–	–	10µM	–
CC(=O)OC12COC1CC(O)C1(C)C(=O)C(O)C3=C(C)C(O)CC(O)(C(OC(=O)c4ccccc4)C21)C3(C)C (centres undefined)	–	·	8.2µM	0.52µM	0.82µM
C=C1[C@@H](C)[C@H]2[C@H](Cc3ccccc3)NC(=O)[C@]23OC(=O)/C=C/[C@H](O)CCC[C@@H](C)C/C=C/[C@H]3[C@@H]1O	?	·	5.8µM	–	?
c1cc2c(cc1CCNC1C3CC4CC(C3)CC1C4)OCO2 (centres undefined)	21µM	–	–	–	–
CC(=O)OC1CC(OC2C(O)CC(OC3C(O)CC(OC4CCC5(C)C(CCC6C5CCC5(C)C(C7=CC(=O)OC7)C(O)CC65O)C4)OC3C)OC2C)OC(C)C1OC1OC(CO)C(O)C(O)C1O (centres undefined)	?	·	1.2µM	1.2µM	?
C=CCn1c(O)c(C(C)=NCc2cccnc2)c(=O)[nH]c1=O	–	?	–	–	–
CN(c1ccccc1)S(=O)(=O)c1cccc(C(=O)N2CCN(c3ccccn3)CC2)c1	?	?	–	?	–
COC(=O)c1c(N)n(Cc2ccc(OC)cc2)c2nc3ccccc3nc12	–	?	?	–	–
Cn1c(O)c(/C=N/Nc2ccccc2)c(=O)n(C)c1=O	–	?	–	–	6.5µM
CC(C)CNC(=O)c1c(N)n(Cc2ccc3c(c2)OCO3)c2nc3ccccc3nc12	?	?	2.6µM	?	?
CCCC(=O)OC(C(Cl)(Cl)Cl)P(=O)(OC)OC (centres undefined)	·	·	–	·	–
C[N+]1([O-])[C@H]2CC[C@H]1CC(OC(=O)[C@@H](CO)c1ccccc1)C2 (some centres undefined)	·	·	–	·	–
O=c1oc2cccnc2n1CCS(=O)(=O)c1ccc(F)cc1	–	–	?	–	21µM
Oc1ccccc1Cl	–	–	–	–	?
COC(=O)c1ccc(COC(=O)c2nn(C)c(=O)c3ccccc23)cc1	–	–	–	–	–
COc1ccc(Cn2c(O)c(C=Nc3c(C)n(C)n(-c4ccccc4)c3=O)c(=O)[nH]c2=O)cc1	–	–	?	–	?
C=C1C(C)C2C(Cc3ccccc3)NC(=O)C23C(OC(C)=O)C=CC(C)(O)CC(C)CC=CC3C1O (centres undefined)	?	·	3.7µM	?	?
SMILES	KB-V1 MDR tox	ELG1 DNA repair	SW480 rereplic	KB-3-1 tox	MCF10A rereplic
CC(=O)O[C@@H]1/C=C/[C@](C)(O)C[C@@H](C)C/C=C/[C@H]2[C@H](O)C(C)=C(C)[C@H]3[C@H](Cc4ccccc4)NC(=O)[C@@]123	–	·	18µM	?	?
OCC1OC(O)CC(O)C1O (centres undefined)	–	·	–	–	?
CC(=O)C1C(N2CC2)CC2C3CCC4=CC(=O)CCC4(C)C3CCC21C (centres undefined)	?	·	?	?	16µM
Cc1csc(N2CCc3ccccc32)n1	–	?	–	–	–
CCC(=O)O[C@H]1CC[C@H]2[C@@H]3CCC4=CC(=O)CC[C@]4(C)[C@H]3CC[C@]12C	?	·	–	–	?
[O]=[Sb]([OH])([OH])[c]1ccccc1	–	·	·	?	·
COc1cc(/C=N/NP(=S)(c2ccccc2)c2ccccc2)ccc1O	–	–	–	–	11µM
Cc1c(N=Nc2c(O)n(Cc3ccccc3)c(=O)[nH]c2=O)c(=O)n(-c2ccccc2)n1C	3.7µM	?	?	–	–
O=C(CCC1CCCN(Cc2cccc3c2OCO3)C1)NCc1ccc(F)c(F)c1 (centres undefined)	–	–	–	–	–
CCC(C)C(=O)N[C@@H](c1ccccc1)[C@@H](O)C(=O)O[C@H]1C[C@@]2(O)[C@@H](OC(=O)c3ccccc3)C3[C@](C)(C(=O)[C@H](OC(C)=O)C(=C1C)C2(C)C)[C@@H](O)C[C@H]1OC[C@@]31OC(C)=O (some centres undefined)	–	–	1.6µM	0.0065µM	–
O=C(Nc1ccc(Cl)c(C(F)(F)F)c1)NC1CC2CCCC(C1)N2Cc1ccccc1 (centres undefined)	?	–	?	?	?
OCCN1CCN(CCCN2c3ccccc3Sc3ccc(C(F)(F)F)cc32)CC1	?	–	?	–	23µM!
NCc1cccnc1	·	·	–	·	–
C=CC[C@@H](CC/C=C/C=C/CC/C=C\[C@@H]1CSC([C@@H]2C[C@@H]2C)=N1)OC	–	–	1.2µM	–	0.73µM

High-throughput results deposited in PubChem by National Center for Advancing Translational Sciences (NCATS).
